We go through 31 compounds from PubChem BioAssay (NCATS).

The target of assay [1] is Glutathione peroxidase 1 (Homo sapiens) (UniProt P07203). The experiment in a line: Primary qHTS Assay for Inhibitors of Recombinant Selenoprotein Glutathione Peroxidase 1 (GPX1) (AID 1845191). Note: nearly all actives have a fitted effect of over 65% in size. The method in brief:
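GR-coupled assay: compounds preincubated 30 min at room temperature with GPX1, then reaction started with CHP; final 10 nM GPX1, 1 mM GSH, 0.5 mM CHP, 0.5 mM NADPH, 100 nM GR, 0.01% BSA, pH 7.5 Tris buffer. NADPH fluorescence (340/450 nm) read at 0 and 15 min.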
For orientation: In qHTS, concentration-response curves come from the screen itself.

Assay [2] is described as follows: Quantitative High-Throughput drug screen in 47 multiple myeloma cell lines against the NCATS MIPE library collection: FR4_PLB cell viability assay (AID 1918924; note: nearly all actives have a fitted effect of over 35% in size; note: potency is the fitted concentration of half-maximal effect). The method in brief:
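Myeloma cell lines, 500 cells per well, exposed to MIPE 4.0 library compounds for 48 h at 37C, 5% CO2. Viability from ATP by CellTiter-Glo luminescence; normalised to DMSO (100%) and media-only (0%) wells.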

Assay [3] in a line: Quantitative High-Throughput drug screen in 47 multiple myeloma cell lines against the NCATS MIPE library collection: Delta47_JCRB cell viability assay (AID 1918925; note: nearly all actives have a fitted effect of over 45% in size; note: potency is the fitted concentration of half-maximal effect). The method in brief:
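Relative luminescence from CellTiter-Glo served as the viability signal, referenced to DMSO-treated (100%) and cell-free medium (0%) controls. Treatment lasted 48 hours at 37C with 500 cells per well.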

For assay [4], the target named is Phospholipid hydroperoxide glutathione peroxidase GPX4 (Homo sapiens) (UniProt P36969). The experiment in a line: Primary qHTS Assay for Inhibitors of Recombinant Selenoprotein Glutathione Peroxidase 4 (GPX4) (AID 1845192). Note: nearly all actives have a fitted effect of over 65% in size. In short, it runs like this: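 GR-coupled assay: recombinant GPX4 preincubated 30 min with compound at room temperature; final 200 nM GPX4, 1 mM GSH, 0.5 mM cumene hydroperoxide, 0.5 mM NADPH, 100 nM GR, 0.01% BSA, pH 7.5 Tris. NADPH fluorescence (340/450 nm) read at 0 and 15 min.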
Chain of Phospholipid hydroperoxide glutathione peroxidase GPX4 (Homo sapiens) (P36969 whole entry, looked up): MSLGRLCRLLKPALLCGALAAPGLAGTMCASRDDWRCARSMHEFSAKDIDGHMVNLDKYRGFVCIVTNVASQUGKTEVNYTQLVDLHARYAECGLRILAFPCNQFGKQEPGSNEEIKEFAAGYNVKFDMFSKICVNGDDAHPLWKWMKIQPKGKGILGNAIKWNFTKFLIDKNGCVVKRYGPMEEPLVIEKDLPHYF

Assay [5] addresses Luciferin 4-monooxygenase (Photinus pyralis) (UniProt P08659). The experiment in a line: Primary firefly luciferase (FLuc) qHTS assay for identification of artifact compounds. (AID 1845220). Note: nearly all actives have a fitted effect of over 60% in size. The method in brief:
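Enzymatic FLuc inhibition assay: compounds pre-exposed to luciferin/ATP (10 uM each) for 15 min, then purified P. pyralis enzyme at 10 nM added. Read-out: luminescence at 5 min.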

Assay [6] is described as follows: Primary fluorescence-based thiol-reactive (MSTI) qHTS assay for identification of artifact compounds. (AID 1845221).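 Note: series mostly up to about 54 µM; thiol-reactive compounds lower the probe fluorescence signal; nearly all actives have a fitted effect of over 65% in size.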 In short, it runs like this: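 Curve-fitted percent inhibition (4-parameter Hill) derived from fluorescence, Ex 525/Em 598 nm, scaled with Acetyl-MSTI and MSTI; 1 h incubation at room temperature.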
Assay [7] deals with Nanoluciferase (engineered Oplophorus gracilirostris luciferase). The experiment in a line: Primary Nanoluciferase (NLuc) qHTS assay for identification of artifact compounds. (AID 1845222).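 Note: NLuc secreted into diluted conditioned medium of S16 cells; series mostly up to about 54 µM.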 The method in brief:
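S16 cell supernatant NLuc, 1:55; cpds qHTS; 15 min RT dark; Nano-Glo substrate 1:100, 5 min; luminescence; Hill fit of % inhibition.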

Assay [8] is described as follows: Primary redox qHTS assay for identification of artifact compounds. (AID 1845223). In short, it runs like this: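 Amplex Red (25 uM) and HRP (250 mU/mL) in HBSS, with compounds for 15 min, then 250 uM DTT for 30 min, room temperature, dark. Fluorescence 525/598 nm read; normalized to DMSO and 10 uM DA3003; Hill fit.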

Results filed as inconclusive are left out. Activity calls are given as the source filed them. Calls come from the whole dose curve; as a rule, active = well fitted curve in the direction sought with a large enough effect; inconclusive = small, poorly fitted or top-dose-only effect, or another doubt; inactive = no such curve, though single readings can be large; an effect the other way counts as inactive or inconclusive.

Chain of Glutathione peroxidase 1 (Homo sapiens) (P07203 whole entry, looked up): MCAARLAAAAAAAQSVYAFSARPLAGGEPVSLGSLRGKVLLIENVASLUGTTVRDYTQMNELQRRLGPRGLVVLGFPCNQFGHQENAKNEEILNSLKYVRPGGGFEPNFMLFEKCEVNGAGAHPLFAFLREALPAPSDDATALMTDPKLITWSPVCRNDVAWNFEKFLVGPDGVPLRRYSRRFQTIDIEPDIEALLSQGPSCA

For the compound `N[C@@]1(C(=O)O)CS(=O)(=O)[C@H]2[C@H](C(=O)O)[C@H]21`, the Potency entry in assay [1] and in assay [2] was “inactive” each time. For the same compound, in assay [3], the Potency is 9.35 µM (active).

For `Cc1ccc(F)c(NC(=O)Nc2ccc(-c3cccc4[nH]nc(N)c34)cc2)c1`, the Potency result in assay [1] is “inactive”. Also, the Potency is 14.8 µM (active) in assay [2] and 13.2 µM (active) in assay [3].

Take `N[C@H](CSC(c1ccccc1)(c1ccccc1)c1ccccc1)C(=O)O`: the Potency result in assay [1] was “inactive”. Moreover, the figures for the Potency in assay [2] and in assay [3] were 5.26 µM (active) and 7.43 µM (active), respectively.

`CCc1ccc(OCc2ccccc2C(=O)Nc2ccc3nc(C)cc(N)c3c2)cc1`: the Potency entry in assay [1] is “inactive”. Further, the figures for the Potency in assay [2] and in assay [3] were 8.33 µM (active) and 1.18 µM (active), respectively.

In the case of `Cc1ccc(C(C)(O)c2nc3ccccc3s2)c(C)c1` (stereo not drawn), the Potency result in assay [1], in assay [4] and in assay [3] was “inactive” in each case.

Consider `Clc1cc(Cl)cc(CNc2ncncc2-c2ccc3c(c2)OCO3)c1`, for which the Potency entry in assay [1] and in assay [4] was “inactive” throughout. Also, the Potency in assay [2] is 14.8 µM (active); in assay [3], 11.8 µM (active).

As for `COc1cc2nc(-c3ccc(N4CCN(C)CC4)cc3)nc(NCCN3CCOCC3)c2cc1OC`, the Potency entry in assay [1], in assay [5], in assay [6] and in assay [7] was “inactive” throughout. Besides, the Potency in assay [2] is 0.0296 µM (active).

Consider `CCNc1cc(NC2CCC(O)CC2)nc(Nc2ccc3c(ccn3Cc3ccccc3)c2)n1` (stereo not drawn), for which the Potency result in assay [1] and in assay [4] was “inactive” in each case. The Potency was 26.4 µM (active) in assay [2] and 18.7 µM (active) in assay [3].

As to `CN(C)c1cc(NC(=O)CNC(C)(C)C)c(O)c2c1C[C@@H]1C[C@H]3[C@H](N(C)C)C(=O)C(C(N)=O)=C(O)[C@@]3(O)C(=O)C1=C2O`, the Potency entry in assay [1], in assay [2] and in assay [3] was “inactive” each time.

For `COc1ccc2cccc(CCNC(C)=O)c2c1`, the Potency entry in assay [1], in assay [4], in assay [2] and in assay [3] was “inactive” each time.

`CN(C)Cc1ccc(-c2nc3cccc4c3n2CCNC4=O)cc1`: the Potency result in assay [1], in assay [5], in assay [6] and in assay [7] was “inactive” each time. In assay [8], the call was inactive. Besides, the Potency in assay [2] and in assay [3] was 23.5 µM (active) throughout.

`Oc1ccc(C2CCN(c3ccnc4ccccc34)CC2)cc1O`: the Potency result in assay [1] and in assay [4] was “inactive” in each case. Also, the Potency in assay [2] is 14.8 µM (active); in assay [3], 9.35 µM (active).

`O=C(Nc1cc(Cl)cc2c1[nH]c1cnccc12)c1cccnc1`: the Potency entry in assay [1] and in assay [4] was “inactive” each time. Also, the Potency in assay [2] is 1.87 µM (active); in assay [3], 4.18 µM (active).

Turning to `NC(CO)(CO)CCc1ccc(Sc2cccc(OCc3ccccc3)c2)cc1Cl`, the Potency result in assay [1] and in assay [4] was “inactive” throughout. In addition, the Potency in assay [3] is 9.35 µM (active).

Consider `Clc1ccc(-c2nc3sccn3c2C=NOCc2ccc(Cl)c(Cl)c2)cc1`, for which, in assay [2], the Potency entry was “inactive”.

As for `O=C1NC(=O)C(=Cc2ccc3c(c2)OC(F)(F)O3)S1`, in assay [2], the Potency entry was “inactive”.

Take `O=C1NC(=O)C(=Cc2cccc(C(F)(F)F)c2)S1`: in assay [2], the Potency entry is “inactive”.

Take `NC1CCC(Nc2nc(Nc3ccc(C(=O)N4CCCCC4)cc3)c3ncn(-c4cccc(F)c4)c3n2)CC1` (stereo not drawn): in assay [2], the Potency entry is “inactive”.

On to `COc1ccc2c3c1OC1C[C@@H](O)C=C[C@@]31CCN(C)C2` (stereo partly drawn), for which, in assay [2], the Potency result is “inactive”.

As to `COc1ccc(-c2cc(=O)c3c(O)cc(O)cc3o2)cc1O`, in assay [1], the Potency entry is “inactive”. In addition, the Potency in assay [3] is 4.69 µM (active).

For `NC(=O)NN=Cc1ccc([N+](=O)[O-])o1`, in assay [2], the Potency result is “inactive”.

Take `COc1ccc(C2CC(c3ccccc3)=NN2c2ccc(S(N)(=O)=O)cc2)cc1` (stereo not drawn): the Potency result in assay [6] and in assay [7] was “inactive” in each case. Also, in assay [8], the call was inactive.

As for `CN(C)CCC=C1c2ccccc2COc2ccc(CC(=O)O)cc21`, the Potency result in assay [2] is “inactive”.

On to `OC[C@H]1O[C@@H](Oc2cc(O)cc(C=Cc3ccc(O)cc3)c2)[C@H](O)[C@@H](O)[C@H]1O`, for which the Potency entry in assay [2] was “inactive”.

Consider `CC[C@]1(O)C[C@@H]2CN(CCc3c([nH]c4ccccc34)[C@@](C(=O)OC)(c3cc4c(cc3OC)N(C=O)[C@@H]3C45CCN4CC=C[C@](CC)([C@H]45)[C@@H](OC(C)=O)[C@]3(O)C(=O)OC)C2)C1` (stereo partly drawn), for which, in assay [2], the Potency was 20.9 µM (active).

`Cn1cc(C=C2C(=O)Nc3cccnc32)c2ccccc21`: in assay [2], the Potency entry is “inactive”.

Take `O=C(O)[C@H]1O[C@H](Oc2cc3oc(-c4ccccc4)cc(=O)c3c(O)c2O)[C@H](O)[C@@H](O)[C@H]1O`: the Potency in assay [2] is 26.4 µM (active).

As to `COc1ccc(C2Sc3ccccc3N(CCN(C)C)C(=O)C2OC(C)=O)cc1` (stereo not drawn), the Potency entry in assay [4], in assay [5], in assay [6], in assay [7], in assay [2] and in assay [3] was “inactive” throughout. The result in assay [8] was inactive.

Turning to `C[N+](C)(C)CC(=O)O`, the Potency result in assay [2] was “inactive”.

Consider `CO[C@H]1C=CO[C@@]2(C)Oc3c(C)c(O)c4c(O)c(c5c(c4c3C2=O)NC2(CCN(CC(C)C)CC2)N=5)=NC(=O)C(C)=CC=C[C@H](C)[C@H](O)[C@@H](C)[C@@H](O)[C@@H](C)[C@H](OC(C)=O)[C@H]1C`, for which the Potency entry in assay [4], in assay [5], in assay [7] and in assay [3] was “inactive” each time. In addition, the result in assay [8] was inactive.

Consider `C[N+]1(C)[C@@H]2CC(OC(=O)[C@H](CO)c3ccccc3)C[C@H]1[C@H]1O[C@@H]12` (stereo partly drawn), for which the Potency entry in assay [2] is “inactive”.
